Screens: PubChem BioAssay, National Center for Advancing Translational Sciences (NCATS)
Hsp90 Hop PPI: qHTS Assay for Disrupters of an Hsp90 Co-Chaperone Interaction. Hsp90 C-terminal peptide / TPR2A (Hop) interaction, human. AlphaScreen TPR2A-His6 binding biotin-Hsp90 C-terminal peptide. Potency, µM (series often up to 57 µM), without a hit: at the top dose activity change, negative = inhibition. 71,000 tested, 0.44% active. AID 595, 2007; active = well fitted curve in either direction with a large enough effect; inconclusive = small, poorly fitted or top-dose-only effect, or another doubt; also: potency is read from the fitted curve at half-maximal effect; % is scaled to controls: 0 for no effect and ±100 for the full control effect
TsaE inh: qHTS Assay for Inhibitors of YjeE | tRNA threonylcarbamoyladenosine biosynthesis protein TsaE (Escherichia coli (strain … | purified YjeE enzyme, qHTS inhibition assay | Potency, µM | 71,000 tested, 0.05% active | AID 605, 2007
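Fluorescence polarization of a BODIPY Texas Red–ADP probe (2 uM) bound to purified YjeE (10 uM) was read after 15 min room-temperature incubation with compounds. Loss of polarization marks inhibitors; ADP serves as titrated control.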
Tau filament bind: qHTS Assay for Tau Filament Binding. Potency, µM (series often up to 57.1 µM), inactives show at the highest dose activity change, negative = inhibition. 71,000 tested, 2% active. Microtubule-associated protein tau (Homo sapiens), P10636. recombinant tau filaments, thioflavin S fluorescence, 15 h; filaments grown with octadecylsulfate alongside compound;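 also: potency is read from the fitted curve at half-maximal effect; % is scaled to controls: 0 for no effect and ±100 for the full control effect; actives lower thioflavin S fluorescence by blocking filaments or displacing dye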
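His-tagged recombinant human tau (exons 2, 3 and 10 included), 1 uM, was induced to fibrillize by 30 uM sodium octadecylsulfate with compound present. After 15 h at 37 C, thioflavine S fluorescence (ex 450, em 510 nm) was read.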
BRCT inh green: qHTS Assay for Inhibitors of BRCT-Phosphoprotein Interaction (Green Fluorophore). BRCA1 BRCT-phosphopeptide binding, green fluorescence polarization. Breast cancer type 1 susceptibility protein (Homo sapiens), P38398. 75,000 tested, 0.05% active. Potency, µM (series often up to 76.9 µM), without a hit: top-dose activity change, negative = inhibition, actives largely listed as inhibitors. AID 875, 2007;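 also: potency is read from the fitted curve at half-maximal effect; plate controls were peptide without protein for full effect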
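Compounds were incubated for 12 min at room temperature with a complex of 100 nM fluorescein-tagged pBACH1 decapeptide and 250 nM His-tagged BRCT protein. Buffer was phosphate pH 7.3 with EDTA, DTT and Tween 20. Disruption of binding lowers the polarization signal.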
BRCT PPI red: qHTS Assay for Inhibitors of BRCT-Phosphoprotein Interaction (Red Fluorophore) | Breast cancer type 1 susceptibility protein (Homo sapiens), P38398 | BRCT-phosphopeptide binding, red fluorescence polarization | Potency, µM (highest dose often 76.9 µM), for the others: top-dose activity change, negative = inhibition, hits mostly inhibitors | 75,000 tested, 0.03% active | AID 892, 2007; also: % is scaled to controls: 0 for no effect and ±100 for the full control effect
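Fluorescence polarization: 100 nM His-tagged BRCA1 BRCT with 100 nM TAMRA-labelled phospho-BACH1 decapeptide, phosphate buffer pH 7.3 with 150 mM NaCl, DTT, 0.01% Tween 20; 12 min RT. Binding inhibition seen as FP decrease.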
Pol III holo inh: qHTS Assay for Inhibitors of DNA Polymerase III Holoenzyme System; reconstituted DNA polymerase III holoenzyme replication, biochemical; Potency, µM (doses to about 57.1 µM), inactives show at the highest dose activity change, negative = inhibition; 71,000 tested, 0.25% active; AID 603, 2007; also: potency is read from the fitted curve at half-maximal effect; % is scaled to controls: 0 for no effect and ±100 for the full control effect
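Reconstituted *E. coli* holoenzyme (0.35 nM Pol III, 1 nM beta, 154 nM SSB, 2 nM primase) was preincubated with compound for 15 min at RT. Synthesis on 1.4 nM ssM13Gori ran 35 min, then was stopped with PicoGreen/EDTA and read as dsDNA fluorescence.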
Tau ThS bind: Tau ThS binding assay | shares compounds with Tau filament bind | 60 tested, 40% active | AID 911, 2007 | recombinant tau filaments, Thioflavin S fluorescence displacement | Potency, µM; calls by dose curve
aSyn ThS displ: Alpha-synuclein ThS binding assay. AID 937, 2007. 60 tested, 40% active. recombinant alpha-synuclein fibrils, ThS fluorescence displacement. shares compounds with Tau filament bind. Potency, µM; calls by dose curve
Abeta ThS bind: Beta amyloid ThS binding assay; shares compounds with Tau filament bind; Abeta1-42 fibrillization, thioflavin S fluorescence, overnight 37 C; Potency, µM; 60 tested, 50% active; AID 956, 2007; calls by dose curve
An asterisk follows results filed as active; i = inactive; ? = inconclusive; · = not tested or not shown; [ ] = dose if it differs, or a comment. In the library only some 2.3% were active in any assay of this set; here they are far more common. Unless noted, calls follow the shape of the dose curve; as a rule, active = well fitted curve in the direction sought with a large enough effect; inconclusive = small, poorly fitted or top-dose-only effect, or another doubt; inactive = no such curve, though single readings can be large; an effect the other way counts as inactive or inconclusive.

SMILES | Hsp90 Hop PPI | TsaE inh | Tau filament bind | BRCT inh green | BRCT PPI red | Pol III holo inh | Tau ThS bind | aSyn ThS displ | Abeta ThS bind
CCc1cc2c(nc1CC)CCN(CC/C(C)=N/O[C@@H](C)c1cn([C@H](CO)Cc3ccccc3)nn1)C2 | · | · | · | -0.9%[15.4 µM] | 0.6%[15.4 µM] | · | · | · | ·
COc1cc(/C=C\C(=O)N2CCCCC2=O)cc(OC)c1OC | -0.3% | i | ? | · | · | -3.1% | · | · | ·
COC(=O)C1=C(C)N(Cc2ccccc2)[C@]23O[C@](C(=O)OC)(C(=O)N2C1c1ccccc1)C(c1ccccc1)C3C(=O)c1ccccc1 (some centres undefined) | · | · | · | 1.3%[15.4 µM] | 0.5%[15.4 µM] | · | · | · | ·
Nc1ccc2nc(-c3ccc(Cl)cc3)[nH]c2c1 | ? | i | 7.94µM* | -2.5% | -0.1% | -8.1% | i | ? | ?
Cc1ccc2nc(NC(=O)C3CCN(S(=O)(=O)c4cccc5nsnc45)CC3)sc2c1 | -16.3% | i | 5.01µM* | -1.2% | 1.6% | -0.9% | i | ? | i
O=C(C1CCCN(S(=O)(=O)c2cccc3nonc23)C1)N1CCC(Cc2ccccc2)CC1 (centres undefined) | -17.0% | i | 3.16µM* | 9.2% | -0.2% | 0.3% | ? | i | i
COC(=O)CCCCCN1C(=O)NC(CC2CC2)C(C(=O)OCc2ccccc2)=C1C (centres undefined) | -1.9% | i | 25.4% | -1.3% | -1.0% | 1.1% | · | · | ·
CC1COC2=C1C(=O)C(=O)c1c2ccc2c1CCCC2(C)C (centres undefined) | · | · | · | -1.3% | -5.7% | · | · | · | ·
COC(=O)[C@@]1(Cc2ccccc2)[C@H]2c3cc(C(=O)N(C)C)n(Cc4nc5ccccc5[nH]4)c3C[C@H]2CN1C(=O)c1ccccc1 | -11.6% | i | 13.0% | 15.0% | 0.2% | -9.2% | · | · | ·
